Data taken from the supplement of paper PMC10849652.
Of roughly 7,900 targets only a part is listed; those with a hit were picked by preference. About 0.6% of all pairs of compound and target were hits.

Key:
Assay in all cases: log2 fold change, soluble protein after heating vs DMSO (PISA); higher = thermal stabilisation; K562 cells, 10 uM, 30 min; active = over 0.2 and 3.5 SD of the protein, either way, in both replicates (recomputed)
erlotinib = compound: C#Cc1cccc(Nc2ncnc3cc(OCCOC)c(OCCOC)cc23)c1 [erlotinib]
How it was run: (§1)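 K562 cells (2×10^6 cells/mL) were treated with 10 μM compound for 30 min, and aliquots were heated for 3 min over 48°C-58°C. Pooled aliquots were extracted in PBS with 0.5% NP-40 at 4°C, and the supernatant after 21,000xg for 90 min was measured by TMTpro 16plex LC-MS/MS with channel sums equalised. Reported thermal stability, relative to control samples and from duplicates, is a log2 fold change.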

[1] = compound: C/C(=N\NC(=O)C1=CC(=CC=C1)S(=O)(=O)N2CCOCC2)/C3=C(C=CC(=C3)Cl)O
How it was run: as §1

[2] = compound: C1=CC(=C(C=C1Cl)C2=NC3=NC=CN=C3C(=N2)NC4=CC=NC=C4)F
How it was run: as §1

[3] = compound: C1=CC(=CC=C1C2=NC3=C(N2)C=C(C=C3)C(=O)N)OC4=CC=C(C=C4)Cl
How it was run: as §1

[4] = compound: C1=CC2=C(C=CC(=C2)/C=C\3/C(=O)NC(=NCC4=CC=CS4)S3)N=C1
How it was run: as §1

[5] = compound: C1=CC2=NC=CN=C2C=C1/C=C/3\C(=O)NC(=O)S3
How it was run: as §1

[6] = compound: C1=CC=C(C=C1)C2=NC(=C(N2)C3=CC=NC=C3)C4=CC(=C(C=C4)Cl)O
How it was run: as §1

[7] = compound: C1=CC=C2C(=C1)C3=NNC4=CC=CC(=C43)C2=O
How it was run: as §1

[8] = compound: C1CCN(C1)C(=O)NC2=CC=CC(=C2)NC3=NC=C(C(=N3)NCCC4=CN=CN4)Br
How it was run: as §1

[9] = compound: C1CN(CCC1(CC2=CC=C(C=C2)Cl)N)C3=NC=NC4=C3C=CN4
How it was run: as §1

IRAK-1-4 Inhibitor I = compound: C1COCCN1CCN2C3=CC=CC=C3N=C2NC(=O)C4=CC(=CC=C4)[N+](=O)[O-] [IRAK-1-4 Inhibitor I]
How it was run: as §1

ibrutinib = compound: C=CC(=O)N1CCC[C@@H](n2nc(-c3ccc(Oc4ccccc4)cc3)c3c(N)ncnc32)C1 [ibrutinib]
How it was run: as §1

[10] = compound: CC(=O)c1cnc2ccc(-c3cc(Cl)c(O)c(Cl)c3)nc2c1N[C@H]1CC[C@H](CN(C)C)CC1
How it was run: as §1

ralimetinib = compound: CC(C)(C)Cn1c(N)nc2ccc(-c3[nH]c(C(C)(C)C)nc3-c3ccc(F)cc3)nc21 [ralimetinib]
How it was run: as §1

[11] = compound: CC(C)(O)CC(=O)NCCn1ccc2ncnc(Nc3ccc(Oc4cccc(C(F)(F)F)c4)c(Cl)c3)c21
How it was run: as §1

[12] = compound: CC(C)C1=C2N=C(C=C(N2N=C1)NCC3=CC=CC=C3)NCCCCCCN
How it was run: as §1

[13] = compound: CC(C)C[C@@H](C=O)NC(=O)[C@H](CC(C)C)NC(=O)[C@H](CC(C)C)NC(=O)OCc1ccccc1
How it was run: as §1

pinometostat = compound: CC(C)N(C[C@H]1O[C@@H](n2cnc3c(N)ncnc32)[C@H](O)[C@@H]1O)[C@H]1C[C@@H](CCc2nc3cc(C(C)(C)C)ccc3[nH]2)C1 [pinometostat]
How it was run: as §1

[14] = compound: CC1=C(C(CC(=O)N1)C2=CC=C(C=C2)C(F)(F)F)C(=O)NC3=C(C=C4C(=C3)C=NN4)F
How it was run: as §1

[15] = compound: CC1=C(C2=C(C=C1)C(=O)C3=CC=CC=C3N2CCCN)C
How it was run: as §1

Measured: log2 fold change

PTTG1 (UniProt O95997)
Chain of UniProt O95997 (O95997 whole entry, looked up): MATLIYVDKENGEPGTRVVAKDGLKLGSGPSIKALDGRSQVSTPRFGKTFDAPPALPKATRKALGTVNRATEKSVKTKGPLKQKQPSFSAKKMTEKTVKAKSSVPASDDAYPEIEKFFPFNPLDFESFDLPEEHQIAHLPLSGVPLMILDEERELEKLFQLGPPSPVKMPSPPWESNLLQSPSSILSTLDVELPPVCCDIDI
active: [13] 0.393
inactive: erlotinib -0.024 | [1] 0.094 | [2] -0.024 | [3] 0.029 | [4] -0.043 | [5] -0.005 | [6] -0.205 | [7] -0.045 | [8] -0.024 | [9] -0.093 | IRAK-1-4 Inhibitor I -0.026 | ibrutinib -0.017 | [10] 0.057 | ralimetinib -0.069 | [11] -0.03 | [12] -0.002 | pinometostat 0.036 | [14] 0.055 | [15] -0.084

PHLDB1 isoform 2 (UniProt Q86UU1)
Chain of UniProt Q86UU1 (Q86UU1 whole entry, looked up): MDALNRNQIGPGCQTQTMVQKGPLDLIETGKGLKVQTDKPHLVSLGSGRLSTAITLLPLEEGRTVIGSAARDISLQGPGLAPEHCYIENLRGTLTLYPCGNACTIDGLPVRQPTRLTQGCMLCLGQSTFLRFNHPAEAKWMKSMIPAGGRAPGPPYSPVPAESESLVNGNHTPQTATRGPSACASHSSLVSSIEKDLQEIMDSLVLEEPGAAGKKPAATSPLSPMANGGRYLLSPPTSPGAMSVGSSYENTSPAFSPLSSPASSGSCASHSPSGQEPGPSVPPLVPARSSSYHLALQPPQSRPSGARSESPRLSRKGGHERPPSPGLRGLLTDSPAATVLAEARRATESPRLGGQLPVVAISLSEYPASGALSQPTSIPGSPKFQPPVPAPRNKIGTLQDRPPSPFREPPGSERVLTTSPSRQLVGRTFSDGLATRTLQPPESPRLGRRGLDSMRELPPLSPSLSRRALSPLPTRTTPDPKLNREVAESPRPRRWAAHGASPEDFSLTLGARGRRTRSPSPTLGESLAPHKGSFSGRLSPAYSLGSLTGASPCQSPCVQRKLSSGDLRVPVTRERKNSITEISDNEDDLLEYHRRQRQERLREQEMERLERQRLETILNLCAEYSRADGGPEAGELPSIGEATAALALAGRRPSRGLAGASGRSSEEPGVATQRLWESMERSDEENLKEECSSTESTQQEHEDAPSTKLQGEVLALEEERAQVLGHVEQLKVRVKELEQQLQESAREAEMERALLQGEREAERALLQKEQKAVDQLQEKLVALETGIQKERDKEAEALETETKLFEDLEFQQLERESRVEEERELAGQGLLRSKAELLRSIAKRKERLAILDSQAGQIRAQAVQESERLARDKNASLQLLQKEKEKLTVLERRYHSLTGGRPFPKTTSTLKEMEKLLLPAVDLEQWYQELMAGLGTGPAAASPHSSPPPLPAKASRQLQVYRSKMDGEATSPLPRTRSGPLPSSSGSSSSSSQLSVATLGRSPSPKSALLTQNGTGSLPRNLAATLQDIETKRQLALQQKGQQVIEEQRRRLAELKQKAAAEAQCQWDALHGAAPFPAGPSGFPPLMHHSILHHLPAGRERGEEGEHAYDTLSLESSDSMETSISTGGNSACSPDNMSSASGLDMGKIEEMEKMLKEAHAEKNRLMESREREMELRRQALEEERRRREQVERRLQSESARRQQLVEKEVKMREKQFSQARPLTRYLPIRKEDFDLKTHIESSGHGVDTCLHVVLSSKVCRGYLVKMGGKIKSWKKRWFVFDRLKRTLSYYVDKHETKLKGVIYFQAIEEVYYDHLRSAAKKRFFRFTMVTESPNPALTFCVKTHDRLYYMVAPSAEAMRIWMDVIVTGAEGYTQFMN
inactive: erlotinib -0.02 | [1] 0.03 | [2] 0.099 | [3] 0.027 | [4] 0.165 | [5] -0.093 | [6] 0.008 | [7] -0.125 | [8] -0.048 | [9] 0.025 | IRAK-1-4 Inhibitor I 0.014 | ibrutinib -0.055 | ralimetinib 0.005 | [11] -0.053 | [12] -0.018 | [13] 0.016 | pinometostat -0.011 | [14] 0.091 | [15] 0.118
active: [10] -0.832

POLR2K (UniProt P53803)
inactive: erlotinib -0.081 | [1] 0.021 | [2] -0.037 | [3] 0.127 | [4] -0.017 | [5] 0.097 | [6] -0.1 | [7] -0.105 | [8] 0.005 | [9] 0.022 | IRAK-1-4 Inhibitor I -0.041 | ibrutinib 0.003 | [10] 0.059 | ralimetinib -0.093 | [11] 0.028 | [13] 0.093 | pinometostat -0.092 | [14] -0.02 | [15] 0.027
active: [12] 0.429

PCNT (UniProt O95613)
inactive: erlotinib 0.284 | [1] -0.138 | [2] -0.095 | [3] -0.099 | [4] 0.15 | [5] -0.023 | [6] -0.079 | [7] -0.097 | [8] 0.065 | [9] -0.021 | IRAK-1-4 Inhibitor I 0.085 | ibrutinib -0.078 | [10] -0.079 | ralimetinib -0.113 | [11] -0.021 | [12] 0.053 | [13] 0.229 | pinometostat 0.069 | [14] 0.077 | [15] -0.018

PIP4K2C (UniProt Q8TBX8)
Chain of UniProt Q8TBX8 (Q8TBX8 whole entry, looked up): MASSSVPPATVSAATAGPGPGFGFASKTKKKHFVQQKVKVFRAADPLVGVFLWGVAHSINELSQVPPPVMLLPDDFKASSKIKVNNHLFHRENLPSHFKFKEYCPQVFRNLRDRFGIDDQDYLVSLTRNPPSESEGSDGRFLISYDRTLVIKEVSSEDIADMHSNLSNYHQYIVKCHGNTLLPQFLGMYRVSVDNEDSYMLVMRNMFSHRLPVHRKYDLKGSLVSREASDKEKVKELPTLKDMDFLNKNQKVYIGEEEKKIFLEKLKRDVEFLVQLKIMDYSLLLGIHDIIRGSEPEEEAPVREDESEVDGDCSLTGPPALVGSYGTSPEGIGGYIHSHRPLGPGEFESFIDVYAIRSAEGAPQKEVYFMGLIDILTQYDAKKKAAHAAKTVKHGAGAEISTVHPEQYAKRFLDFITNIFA
active: [10] 1.48
inactive: erlotinib 0.482 | [1] -0.063 | [2] 0.023 | [3] -0.129 | [4] 0.059 | [5] 0.575 | [6] 0.139 | [7] 0.21 | [8] 0.493 | [9] -0.025 | IRAK-1-4 Inhibitor I 0.607 | ibrutinib 0.064 | ralimetinib -0.019 | [11] -0.14 | [12] 0.095 | [13] 0.003 | pinometostat -0.006 | [14] -0.106 | [15] 0.018

PDE12 (UniProt Q6L8Q7)
Chain of UniProt Q6L8Q7 (Q6L8Q7 whole entry, looked up): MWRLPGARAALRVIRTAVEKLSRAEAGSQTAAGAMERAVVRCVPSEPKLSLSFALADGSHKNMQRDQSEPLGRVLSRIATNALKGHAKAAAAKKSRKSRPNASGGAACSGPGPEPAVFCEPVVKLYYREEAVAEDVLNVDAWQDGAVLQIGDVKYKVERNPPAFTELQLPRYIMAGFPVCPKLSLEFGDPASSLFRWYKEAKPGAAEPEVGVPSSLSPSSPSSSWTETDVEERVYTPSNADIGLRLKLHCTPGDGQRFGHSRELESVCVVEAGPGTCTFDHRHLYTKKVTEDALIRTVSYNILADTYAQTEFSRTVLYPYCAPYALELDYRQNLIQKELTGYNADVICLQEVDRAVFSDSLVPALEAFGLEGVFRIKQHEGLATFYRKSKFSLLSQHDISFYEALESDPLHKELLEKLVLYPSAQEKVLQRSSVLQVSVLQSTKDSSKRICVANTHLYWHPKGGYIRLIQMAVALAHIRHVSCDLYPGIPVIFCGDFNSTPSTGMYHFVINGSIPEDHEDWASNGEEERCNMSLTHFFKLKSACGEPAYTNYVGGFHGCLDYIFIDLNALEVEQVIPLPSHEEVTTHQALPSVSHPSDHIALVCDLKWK
inactive: erlotinib -0.023 | [1] 0.018 | [2] 0.052 | [3] 0.027 | [4] 0.001 | [5] -0.008 | [6] -0.015 | [7] 0.054 | [8] -0.04 | [9] 0.026 | IRAK-1-4 Inhibitor I 0.118 | ibrutinib 0.015 | [10] 0.085 | ralimetinib -0.036 | [11] -0.006 | [12] -0.032 | [13] 0.03 | pinometostat -0.031 | [14] 0.01 | [15] 0.033

PPP2R5C isoform 4 (UniProt Q13362)
Chain of UniProt Q13362 (Q13362 whole entry, looked up): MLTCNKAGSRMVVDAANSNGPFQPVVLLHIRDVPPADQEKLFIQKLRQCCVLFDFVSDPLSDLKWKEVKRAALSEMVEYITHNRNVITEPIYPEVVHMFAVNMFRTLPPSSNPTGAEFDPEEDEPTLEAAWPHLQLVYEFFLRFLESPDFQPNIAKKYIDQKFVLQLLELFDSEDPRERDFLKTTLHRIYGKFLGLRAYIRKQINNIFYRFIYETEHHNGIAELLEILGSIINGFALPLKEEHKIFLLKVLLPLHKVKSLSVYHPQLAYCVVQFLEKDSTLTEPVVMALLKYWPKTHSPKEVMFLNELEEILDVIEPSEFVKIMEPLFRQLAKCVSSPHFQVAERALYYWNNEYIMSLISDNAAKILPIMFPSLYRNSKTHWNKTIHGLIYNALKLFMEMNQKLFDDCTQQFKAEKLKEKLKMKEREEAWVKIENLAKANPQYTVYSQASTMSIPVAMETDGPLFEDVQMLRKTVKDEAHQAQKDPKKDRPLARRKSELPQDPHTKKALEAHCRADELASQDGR
inactive: erlotinib 0.036 | [1] -0.022 | [2] 0.218 | [3] -0.025 | [4] -0.039 | [5] -0.004 | [6] -0.029 | [7] -0.015 | [8] 0 | [9] 0.019 | IRAK-1-4 Inhibitor I 0.027 | ibrutinib -0.051 | [10] 0.019 | ralimetinib -0.15 | [11] -0.07 | [12] -0.02 | [13] 0.034 | pinometostat 0.043 | [14] 0.016 | [15] -0.032

PRKAR1A (UniProt P10644)
Chain of UniProt P10644 (P10644 whole entry, looked up): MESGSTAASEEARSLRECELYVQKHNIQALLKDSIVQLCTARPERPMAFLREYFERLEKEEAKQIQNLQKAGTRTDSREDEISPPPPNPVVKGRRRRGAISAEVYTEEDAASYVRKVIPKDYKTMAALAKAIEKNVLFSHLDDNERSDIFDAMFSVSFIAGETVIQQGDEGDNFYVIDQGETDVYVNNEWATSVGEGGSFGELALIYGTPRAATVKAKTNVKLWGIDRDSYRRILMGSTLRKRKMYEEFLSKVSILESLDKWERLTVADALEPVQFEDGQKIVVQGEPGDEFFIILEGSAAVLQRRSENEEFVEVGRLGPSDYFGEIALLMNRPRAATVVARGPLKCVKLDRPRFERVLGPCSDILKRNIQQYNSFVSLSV
inactive: erlotinib 0.078 | [1] -0.084 | [2] -0.037 | [3] -0.027 | [4] 0.116 | [5] 0.018 | [6] 0.066 | [7] 0.139 | [8] 0.128 | [9] -0.017 | IRAK-1-4 Inhibitor I -0.068 | ibrutinib 0.035 | [10] -0.049 | ralimetinib 0.268 | [11] 0.041 | [12] -0.149 | [13] 0.041 | pinometostat 0.131 | [14] -0.084 | [15] -0.127
